Drawing on ChEMBL document CHEMBL1961873, “Compounds: GSK PKIS; Assays: Nanosyn kinase panel” (2012), this text covers inhibition for two compounds.

The target of test [1] is T1, Inhibitor of nuclear factor kappa-B kinase subunit epsilon (Homo sapiens) (UniProt Q14164).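 Further: reported values are averaged percent inhibition figures against human IKKε.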
T1 sequence (whole entry): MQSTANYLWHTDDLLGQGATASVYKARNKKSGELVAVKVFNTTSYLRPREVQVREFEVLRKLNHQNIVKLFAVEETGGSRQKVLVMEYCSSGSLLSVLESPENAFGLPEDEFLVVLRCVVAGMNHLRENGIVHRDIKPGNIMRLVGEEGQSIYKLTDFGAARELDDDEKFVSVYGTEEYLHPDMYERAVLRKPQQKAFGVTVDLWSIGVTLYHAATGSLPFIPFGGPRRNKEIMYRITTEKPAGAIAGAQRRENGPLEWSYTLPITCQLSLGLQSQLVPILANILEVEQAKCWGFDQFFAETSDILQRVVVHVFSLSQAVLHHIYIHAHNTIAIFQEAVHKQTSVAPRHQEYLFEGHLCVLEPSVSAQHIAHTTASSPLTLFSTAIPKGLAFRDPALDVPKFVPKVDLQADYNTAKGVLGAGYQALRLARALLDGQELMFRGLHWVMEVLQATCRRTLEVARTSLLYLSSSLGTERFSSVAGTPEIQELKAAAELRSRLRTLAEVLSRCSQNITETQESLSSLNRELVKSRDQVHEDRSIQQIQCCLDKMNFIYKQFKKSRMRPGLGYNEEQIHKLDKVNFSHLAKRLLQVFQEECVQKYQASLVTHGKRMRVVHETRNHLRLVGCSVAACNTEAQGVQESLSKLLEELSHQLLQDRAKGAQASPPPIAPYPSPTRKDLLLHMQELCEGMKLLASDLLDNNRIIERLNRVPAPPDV
The settings on record: at 1 µM.

The target of test [2] is T2, Serine/threonine-protein kinase Nek1 (Homo sapiens) (UniProt Q96PY6).
T2 sequence (whole entry): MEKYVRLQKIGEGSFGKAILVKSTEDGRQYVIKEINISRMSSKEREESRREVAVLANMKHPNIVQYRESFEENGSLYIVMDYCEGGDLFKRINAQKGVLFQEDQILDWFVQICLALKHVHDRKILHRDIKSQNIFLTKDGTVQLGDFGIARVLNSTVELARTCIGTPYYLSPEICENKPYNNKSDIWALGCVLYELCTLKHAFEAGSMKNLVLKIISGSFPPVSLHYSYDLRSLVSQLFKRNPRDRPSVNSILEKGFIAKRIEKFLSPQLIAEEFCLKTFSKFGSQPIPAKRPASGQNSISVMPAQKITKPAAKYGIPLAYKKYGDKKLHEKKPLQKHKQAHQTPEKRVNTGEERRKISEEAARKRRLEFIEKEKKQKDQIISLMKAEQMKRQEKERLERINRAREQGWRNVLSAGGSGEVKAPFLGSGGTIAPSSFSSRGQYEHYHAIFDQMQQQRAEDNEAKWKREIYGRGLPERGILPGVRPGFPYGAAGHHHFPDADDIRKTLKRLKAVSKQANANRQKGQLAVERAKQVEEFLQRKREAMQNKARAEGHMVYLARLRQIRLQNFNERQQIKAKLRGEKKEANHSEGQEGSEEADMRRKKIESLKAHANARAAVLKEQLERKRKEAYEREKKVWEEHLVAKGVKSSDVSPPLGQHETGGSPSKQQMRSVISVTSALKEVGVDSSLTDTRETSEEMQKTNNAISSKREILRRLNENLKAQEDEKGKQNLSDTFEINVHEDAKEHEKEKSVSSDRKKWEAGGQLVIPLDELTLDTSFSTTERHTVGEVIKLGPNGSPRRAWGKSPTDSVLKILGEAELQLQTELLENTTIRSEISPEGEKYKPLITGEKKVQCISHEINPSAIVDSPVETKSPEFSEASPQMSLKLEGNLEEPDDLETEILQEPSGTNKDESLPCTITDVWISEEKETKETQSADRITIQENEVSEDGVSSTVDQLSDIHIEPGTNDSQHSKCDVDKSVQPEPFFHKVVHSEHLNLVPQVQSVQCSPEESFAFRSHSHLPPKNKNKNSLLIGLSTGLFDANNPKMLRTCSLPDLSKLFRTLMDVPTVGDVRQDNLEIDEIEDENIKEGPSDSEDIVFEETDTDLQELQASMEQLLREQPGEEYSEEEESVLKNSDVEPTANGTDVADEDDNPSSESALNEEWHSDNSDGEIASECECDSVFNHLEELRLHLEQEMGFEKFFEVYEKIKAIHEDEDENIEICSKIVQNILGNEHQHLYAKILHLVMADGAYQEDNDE
The settings on record: at 0.1 µM.

Test [3] deals with T2, Serine/threonine-protein kinase Nek1 (Homo sapiens). The settings on record: at 1 µM.
For test [4], the target named is T3, Serine/threonine-protein kinase Nek2 (Homo sapiens) (UniProt P51955).
T3 sequence (whole entry): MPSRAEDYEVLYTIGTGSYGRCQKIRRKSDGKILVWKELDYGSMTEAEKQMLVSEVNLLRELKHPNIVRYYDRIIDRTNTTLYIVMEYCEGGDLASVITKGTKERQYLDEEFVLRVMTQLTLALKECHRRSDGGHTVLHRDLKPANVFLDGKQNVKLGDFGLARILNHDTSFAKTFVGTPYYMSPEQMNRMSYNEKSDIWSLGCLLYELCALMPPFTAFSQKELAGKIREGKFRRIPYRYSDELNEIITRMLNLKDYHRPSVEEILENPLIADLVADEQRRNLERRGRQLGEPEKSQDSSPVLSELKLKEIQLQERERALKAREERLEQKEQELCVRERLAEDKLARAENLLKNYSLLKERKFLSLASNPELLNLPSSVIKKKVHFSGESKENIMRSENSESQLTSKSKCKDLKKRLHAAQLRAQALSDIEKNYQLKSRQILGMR
The settings on record: at 0.1 µM.

Test [5] has as its target T3, Serine/threonine-protein kinase Nek2 (Homo sapiens). The settings on record: at 1 µM.
Test [6] has as its target Serine/threonine-protein kinase Nek6 (Homo sapiens) (UniProt Q9HC98). The settings on record: at 0.1 µM.
For test [7] the target is unchanged. The settings on record: at 1 µM.
In test [8] the target is Serine/threonine-protein kinase Nek7 (Homo sapiens) (UniProt Q8TDX7). The settings on record: at 0.1 µM.
Test [9] has the same target. The settings on record: at 1 µM.
For test [10], the target named is T4, Serine/threonine-protein kinase Nek9 (Homo sapiens) (UniProt Q8TD19).
T4 sequence (whole entry): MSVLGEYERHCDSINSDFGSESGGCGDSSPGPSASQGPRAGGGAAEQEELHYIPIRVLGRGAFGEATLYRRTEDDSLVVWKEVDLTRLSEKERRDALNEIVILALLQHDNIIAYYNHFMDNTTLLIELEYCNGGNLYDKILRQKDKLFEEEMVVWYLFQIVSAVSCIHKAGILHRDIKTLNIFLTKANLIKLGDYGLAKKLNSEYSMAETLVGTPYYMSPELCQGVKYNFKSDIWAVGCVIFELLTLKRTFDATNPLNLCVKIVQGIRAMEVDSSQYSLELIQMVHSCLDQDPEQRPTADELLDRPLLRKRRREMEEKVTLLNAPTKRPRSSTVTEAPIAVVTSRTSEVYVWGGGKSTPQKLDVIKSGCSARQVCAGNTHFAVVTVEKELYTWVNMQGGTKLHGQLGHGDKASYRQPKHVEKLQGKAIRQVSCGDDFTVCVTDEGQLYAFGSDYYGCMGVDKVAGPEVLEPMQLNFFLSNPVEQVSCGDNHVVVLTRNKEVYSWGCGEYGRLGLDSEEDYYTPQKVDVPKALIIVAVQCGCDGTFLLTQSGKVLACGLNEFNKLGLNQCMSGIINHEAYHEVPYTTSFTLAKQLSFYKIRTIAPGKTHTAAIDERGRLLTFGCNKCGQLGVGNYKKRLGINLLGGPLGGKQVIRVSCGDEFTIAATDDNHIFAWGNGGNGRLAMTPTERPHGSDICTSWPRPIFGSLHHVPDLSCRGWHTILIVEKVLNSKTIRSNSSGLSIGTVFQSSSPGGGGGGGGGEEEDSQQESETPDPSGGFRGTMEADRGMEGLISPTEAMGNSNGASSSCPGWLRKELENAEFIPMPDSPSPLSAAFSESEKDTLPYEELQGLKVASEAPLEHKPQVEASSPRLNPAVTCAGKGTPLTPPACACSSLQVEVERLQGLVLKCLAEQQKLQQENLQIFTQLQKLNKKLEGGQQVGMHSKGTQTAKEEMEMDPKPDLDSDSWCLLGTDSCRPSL
The settings on record: at 0.1 µM.

For test [11], the target named is T4, Serine/threonine-protein kinase Nek9 (Homo sapiens). The settings on record: at 1 µM.
The target in test [12] is Serine/threonine-protein kinase PLK1 (Homo sapiens) (UniProt P53350). The settings on record: at 0.1 µM.
Test [13] shares this target. The settings on record: at 1 µM.
For test [14], the target named is T5, Dual specificity protein kinase TTK (Homo sapiens) (UniProt P33981).
T5 sequence (whole entry): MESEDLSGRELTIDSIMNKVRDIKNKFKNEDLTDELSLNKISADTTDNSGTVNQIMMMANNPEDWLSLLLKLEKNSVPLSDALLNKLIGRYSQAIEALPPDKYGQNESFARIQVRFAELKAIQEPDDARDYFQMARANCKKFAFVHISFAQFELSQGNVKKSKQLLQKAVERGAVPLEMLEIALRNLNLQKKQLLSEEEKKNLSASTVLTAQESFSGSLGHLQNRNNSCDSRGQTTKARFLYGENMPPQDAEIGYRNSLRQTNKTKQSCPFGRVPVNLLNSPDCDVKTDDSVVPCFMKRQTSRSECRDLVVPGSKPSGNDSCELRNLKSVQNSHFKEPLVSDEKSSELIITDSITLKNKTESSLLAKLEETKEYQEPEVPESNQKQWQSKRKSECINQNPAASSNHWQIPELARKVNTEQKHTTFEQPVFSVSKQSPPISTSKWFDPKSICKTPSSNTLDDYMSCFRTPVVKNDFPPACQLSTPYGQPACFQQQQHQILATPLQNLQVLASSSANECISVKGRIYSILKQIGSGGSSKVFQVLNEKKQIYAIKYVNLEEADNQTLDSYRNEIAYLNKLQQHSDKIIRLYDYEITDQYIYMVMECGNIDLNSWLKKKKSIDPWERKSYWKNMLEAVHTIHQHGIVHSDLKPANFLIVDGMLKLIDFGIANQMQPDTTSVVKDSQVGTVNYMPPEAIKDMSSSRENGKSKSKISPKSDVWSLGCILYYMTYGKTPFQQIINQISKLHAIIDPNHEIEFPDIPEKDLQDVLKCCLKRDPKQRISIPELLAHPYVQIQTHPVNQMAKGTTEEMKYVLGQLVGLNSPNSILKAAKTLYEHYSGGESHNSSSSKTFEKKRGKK
The settings on record: at 0.1 µM.

For test [15], the system named is T6, Receptor-type tyrosine-protein kinase FLT3 (Homo sapiens), P36888 [D835Y].
T6 sequence (whole entry): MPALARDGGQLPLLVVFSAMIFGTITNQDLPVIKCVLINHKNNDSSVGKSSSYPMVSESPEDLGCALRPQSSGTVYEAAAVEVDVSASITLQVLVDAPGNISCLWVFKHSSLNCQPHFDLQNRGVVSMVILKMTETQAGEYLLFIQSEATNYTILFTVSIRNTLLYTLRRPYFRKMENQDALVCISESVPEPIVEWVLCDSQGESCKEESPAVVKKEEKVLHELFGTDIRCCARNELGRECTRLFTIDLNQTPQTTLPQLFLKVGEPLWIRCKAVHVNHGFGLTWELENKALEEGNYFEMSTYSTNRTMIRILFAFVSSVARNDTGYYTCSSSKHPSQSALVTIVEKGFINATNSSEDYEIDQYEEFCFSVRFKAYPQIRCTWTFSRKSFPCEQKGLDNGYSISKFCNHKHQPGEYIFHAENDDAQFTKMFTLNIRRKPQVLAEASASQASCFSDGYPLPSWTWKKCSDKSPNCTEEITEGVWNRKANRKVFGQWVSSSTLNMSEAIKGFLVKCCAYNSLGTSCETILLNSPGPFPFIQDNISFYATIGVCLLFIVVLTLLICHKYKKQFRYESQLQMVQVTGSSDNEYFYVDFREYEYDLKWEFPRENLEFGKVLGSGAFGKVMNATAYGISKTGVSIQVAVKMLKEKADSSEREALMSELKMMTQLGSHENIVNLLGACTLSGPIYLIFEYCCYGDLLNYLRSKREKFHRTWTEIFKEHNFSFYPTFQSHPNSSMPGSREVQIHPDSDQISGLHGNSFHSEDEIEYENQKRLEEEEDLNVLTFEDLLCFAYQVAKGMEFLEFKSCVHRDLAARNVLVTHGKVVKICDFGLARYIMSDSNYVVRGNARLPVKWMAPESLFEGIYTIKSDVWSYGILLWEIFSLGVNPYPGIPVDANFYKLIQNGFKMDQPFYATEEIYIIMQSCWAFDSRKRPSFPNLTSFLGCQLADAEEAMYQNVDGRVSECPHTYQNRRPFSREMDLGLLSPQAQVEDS
The settings on record: at 1 µM.

Test [16] concerns the target Vascular endothelial growth factor receptor 3 (Homo sapiens) (UniProt P35916). The settings on record: at 0.1 µM.
The target is the same in test [17]. The settings on record: at 1 µM.
The target in test [18] is Macrophage colony-stimulating factor 1 receptor (Homo sapiens) (UniProt P07333). The settings on record: at 0.1 µM.
Test [19] has the same target. The settings on record: at 1 µM.
For test [20], the target named is Tyrosine-protein kinase Fyn (Homo sapiens) (UniProt P06241). The settings on record: at 0.1 µM.
Sequence of Tyrosine-protein kinase Fyn (Homo sapiens) (P06241 2-537 limits assumed): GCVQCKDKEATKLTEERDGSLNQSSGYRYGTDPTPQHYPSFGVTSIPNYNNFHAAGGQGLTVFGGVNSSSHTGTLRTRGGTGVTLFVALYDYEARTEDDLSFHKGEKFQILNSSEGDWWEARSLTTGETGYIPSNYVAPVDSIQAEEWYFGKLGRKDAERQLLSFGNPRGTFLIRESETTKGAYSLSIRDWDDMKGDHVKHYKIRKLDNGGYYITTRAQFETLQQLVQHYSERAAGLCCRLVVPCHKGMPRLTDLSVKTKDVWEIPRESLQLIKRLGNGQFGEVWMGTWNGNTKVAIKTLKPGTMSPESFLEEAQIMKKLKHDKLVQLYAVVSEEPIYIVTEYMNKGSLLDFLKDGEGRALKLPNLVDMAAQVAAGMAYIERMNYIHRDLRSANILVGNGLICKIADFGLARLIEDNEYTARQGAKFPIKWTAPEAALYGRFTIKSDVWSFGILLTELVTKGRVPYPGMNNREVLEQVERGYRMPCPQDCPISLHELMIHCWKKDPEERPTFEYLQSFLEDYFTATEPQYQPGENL

Sequence of Serine/threonine-protein kinase PLK1 (Homo sapiens) (P53350 whole entry): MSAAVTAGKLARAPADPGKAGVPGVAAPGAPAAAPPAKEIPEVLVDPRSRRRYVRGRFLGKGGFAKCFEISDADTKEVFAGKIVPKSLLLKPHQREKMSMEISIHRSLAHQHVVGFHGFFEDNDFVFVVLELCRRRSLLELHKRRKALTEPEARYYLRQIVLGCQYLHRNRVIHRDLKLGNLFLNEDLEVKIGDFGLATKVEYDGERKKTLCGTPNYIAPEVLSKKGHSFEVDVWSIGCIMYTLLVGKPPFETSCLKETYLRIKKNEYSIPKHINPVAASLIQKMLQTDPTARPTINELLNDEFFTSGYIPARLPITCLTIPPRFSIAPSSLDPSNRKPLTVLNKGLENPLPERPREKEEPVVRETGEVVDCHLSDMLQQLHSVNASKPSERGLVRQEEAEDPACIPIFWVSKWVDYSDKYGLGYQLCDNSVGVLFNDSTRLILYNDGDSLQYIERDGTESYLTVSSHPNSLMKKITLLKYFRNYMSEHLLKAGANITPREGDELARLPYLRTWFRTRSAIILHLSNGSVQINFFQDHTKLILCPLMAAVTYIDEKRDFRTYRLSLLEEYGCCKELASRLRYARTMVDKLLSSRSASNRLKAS
Sequence of Macrophage colony-stimulating factor 1 receptor (Homo sapiens) (P07333 whole entry): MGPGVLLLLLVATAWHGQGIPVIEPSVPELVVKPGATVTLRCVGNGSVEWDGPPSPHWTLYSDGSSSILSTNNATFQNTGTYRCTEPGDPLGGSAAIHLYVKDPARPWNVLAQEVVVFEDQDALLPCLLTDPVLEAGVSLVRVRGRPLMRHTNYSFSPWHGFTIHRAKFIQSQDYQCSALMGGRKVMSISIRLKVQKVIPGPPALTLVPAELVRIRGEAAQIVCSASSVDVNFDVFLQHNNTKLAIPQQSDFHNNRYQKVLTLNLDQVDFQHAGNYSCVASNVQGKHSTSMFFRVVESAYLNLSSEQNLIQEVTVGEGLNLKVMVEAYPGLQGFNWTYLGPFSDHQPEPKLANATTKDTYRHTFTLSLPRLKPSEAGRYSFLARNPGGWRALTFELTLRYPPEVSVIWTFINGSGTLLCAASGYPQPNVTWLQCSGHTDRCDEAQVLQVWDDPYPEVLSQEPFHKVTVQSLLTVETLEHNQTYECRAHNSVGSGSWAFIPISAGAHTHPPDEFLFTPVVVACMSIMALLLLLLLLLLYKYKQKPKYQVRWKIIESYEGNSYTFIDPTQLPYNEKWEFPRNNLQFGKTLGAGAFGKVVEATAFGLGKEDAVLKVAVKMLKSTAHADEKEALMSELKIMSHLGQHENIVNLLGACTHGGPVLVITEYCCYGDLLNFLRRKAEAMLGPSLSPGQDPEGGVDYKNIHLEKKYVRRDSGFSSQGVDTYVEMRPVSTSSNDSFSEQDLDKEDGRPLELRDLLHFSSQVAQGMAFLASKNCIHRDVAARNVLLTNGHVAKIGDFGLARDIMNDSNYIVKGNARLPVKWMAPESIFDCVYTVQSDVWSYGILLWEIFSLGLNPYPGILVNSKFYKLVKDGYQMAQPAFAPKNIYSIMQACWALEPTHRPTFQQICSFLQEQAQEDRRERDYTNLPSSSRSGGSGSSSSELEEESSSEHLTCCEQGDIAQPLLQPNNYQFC
Sequence of Serine/threonine-protein kinase Nek6 (Homo sapiens) (Q9HC98 whole entry): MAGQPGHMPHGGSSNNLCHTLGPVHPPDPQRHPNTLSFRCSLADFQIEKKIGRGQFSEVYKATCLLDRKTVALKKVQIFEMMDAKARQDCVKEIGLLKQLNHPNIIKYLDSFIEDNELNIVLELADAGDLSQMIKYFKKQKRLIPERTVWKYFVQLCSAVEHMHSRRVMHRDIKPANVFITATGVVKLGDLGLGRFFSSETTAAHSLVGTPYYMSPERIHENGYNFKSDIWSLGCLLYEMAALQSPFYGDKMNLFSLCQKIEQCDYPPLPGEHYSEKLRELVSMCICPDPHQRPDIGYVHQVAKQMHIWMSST
Sequence of Serine/threonine-protein kinase Nek7 (Homo sapiens) (Q8TDX7 whole entry, looked up): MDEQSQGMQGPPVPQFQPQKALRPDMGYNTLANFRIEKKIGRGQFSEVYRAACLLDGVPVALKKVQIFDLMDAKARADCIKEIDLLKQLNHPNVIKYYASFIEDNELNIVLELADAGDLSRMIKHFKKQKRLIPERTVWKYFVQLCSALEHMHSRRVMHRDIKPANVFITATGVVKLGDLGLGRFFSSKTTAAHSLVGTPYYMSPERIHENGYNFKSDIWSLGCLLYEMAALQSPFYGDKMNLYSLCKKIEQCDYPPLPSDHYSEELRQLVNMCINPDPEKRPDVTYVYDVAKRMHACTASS
Sequence of Vascular endothelial growth factor receptor 3 (Homo sapiens) (P35916 whole entry): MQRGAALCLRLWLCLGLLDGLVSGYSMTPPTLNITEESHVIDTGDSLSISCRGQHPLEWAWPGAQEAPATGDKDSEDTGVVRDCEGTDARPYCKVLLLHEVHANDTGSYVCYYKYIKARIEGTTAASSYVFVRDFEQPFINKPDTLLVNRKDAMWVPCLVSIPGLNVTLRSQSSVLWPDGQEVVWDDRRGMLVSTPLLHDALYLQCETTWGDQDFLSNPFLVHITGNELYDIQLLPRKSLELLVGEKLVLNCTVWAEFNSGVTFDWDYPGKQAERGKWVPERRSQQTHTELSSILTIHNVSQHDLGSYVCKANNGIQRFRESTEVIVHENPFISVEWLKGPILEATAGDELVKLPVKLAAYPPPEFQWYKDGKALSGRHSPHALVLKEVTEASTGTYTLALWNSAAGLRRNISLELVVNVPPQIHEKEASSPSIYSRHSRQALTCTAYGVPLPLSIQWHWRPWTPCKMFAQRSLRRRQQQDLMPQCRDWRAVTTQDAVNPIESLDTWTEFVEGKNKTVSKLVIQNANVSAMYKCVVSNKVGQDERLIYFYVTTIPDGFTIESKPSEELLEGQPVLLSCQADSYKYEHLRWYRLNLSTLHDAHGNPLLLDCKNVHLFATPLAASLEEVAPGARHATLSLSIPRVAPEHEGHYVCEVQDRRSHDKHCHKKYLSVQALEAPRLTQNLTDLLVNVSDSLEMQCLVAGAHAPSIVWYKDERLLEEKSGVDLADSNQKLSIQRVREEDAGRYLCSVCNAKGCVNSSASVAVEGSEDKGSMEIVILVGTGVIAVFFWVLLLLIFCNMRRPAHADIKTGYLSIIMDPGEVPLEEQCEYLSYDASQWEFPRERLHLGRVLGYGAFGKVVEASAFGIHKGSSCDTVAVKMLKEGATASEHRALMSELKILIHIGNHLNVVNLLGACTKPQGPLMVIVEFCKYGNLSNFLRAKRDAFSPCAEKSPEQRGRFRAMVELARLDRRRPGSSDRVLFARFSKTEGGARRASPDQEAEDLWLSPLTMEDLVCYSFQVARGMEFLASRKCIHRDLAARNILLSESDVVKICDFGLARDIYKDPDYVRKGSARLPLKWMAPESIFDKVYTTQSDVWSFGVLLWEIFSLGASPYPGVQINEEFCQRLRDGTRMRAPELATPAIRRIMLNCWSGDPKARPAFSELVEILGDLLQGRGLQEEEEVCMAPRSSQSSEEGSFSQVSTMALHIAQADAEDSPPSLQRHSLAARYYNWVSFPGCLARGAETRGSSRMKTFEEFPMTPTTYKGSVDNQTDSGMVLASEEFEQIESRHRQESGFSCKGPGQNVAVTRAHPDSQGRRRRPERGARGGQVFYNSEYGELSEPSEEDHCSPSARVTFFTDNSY

Regarding `COc1cc2ncnc(Nc3ccc(C)c(O)c3)c2cc1OC`, the inhibition (as a rule, the relative decrease from the control value, in per cent) in [1] amounted to 6.95%; in test [2] it was 3.4%; in [3] it was 5.46%; in test [4], 5.78%; in test [5], 7.02%; in [6], 3.27%. The inhibition in test [7] was 4.18%; in [8], 4.88%; in test [9], 4.92%; in test [10], 6.41%; in test [11] it was 11.6%; in [12], 2.93%. The inhibition amounted to 2.77% in test [13]; 9.85% in test [14]; 2.41% in test [15]; 97.5% in test [16]; 107% in [17]; 4.29% in [18]. The values for the inhibition in [19] and in [20] were 6.14% and 12.8%, respectively.
As to `FC(F)(F)c1ccc(-c2nn3ncccc3c2-c2ccnc(Nc3ccc4c(c3)OCCO4)n2)cc1`, the inhibition in test [1] was -1.52%; in [2], 4.77%; in [3] it was 2.05%; in [4], 1.11%; in [5], 1.32%; in [6] it was -1.63%. Moreover, the inhibition in test [7] is 1.37%; in [8], -5.04%; in test [9], -5.62%; in test [10], -5.79%; in test [11], -0.89%; in test [12], 0.09%. The inhibition is -1.77% in test [13]; 3.35% in [14]; -0.25% in test [15]; -2.47% in test [16]; 4.74% in test [17]; 0.29% in test [18]. Besides, the inhibition in test [19] was 10.3%; in [20], 2.65%.
